Source: article PMC4552634, “A New Set of Chemical Starting Points with Plasmodium falciparum Transmission-Blocking Potential for Antimalarial Drug Discovery” (PLoS ONE, 2015)
The campaign covered roughly 13,000 compounds. About 3,200 (25%) showed an effect of 50% or more. The list shows a part of the results.

What follows are compounds tested on P. falciparum stage V gametocytes. Conditions: 48 h, 5 µM; inhibitor.
Set-up: BacTiter-Glo ATP luminescence viability of purified stage V gametocytes in 384-well plates, per cent inhibition versus DMSO

| Compound | % Inhibition |
| --- | --- |
| Cc1nc2c(s1)c(=O)cc(CCc1cccc(F)c1F)n2CC(=O)N(Cc1ccc(-c2ccc(C(F)(F)F)cc2)cc1)C1CCN(C(C)C)CC1 [TCMDC-141264] | 113.7% |
| CC(C)C1C(O)=C(c2ccc3ccccc3c2)C(=O)N1Cc1ccsc1 (stereo not drawn) [TCMDC-141810] | 16.73% |
| CN(Cc1ccccc1)C1CCN(CCc2c[nH]c3ccc(F)cc23)CC1 [TCMDC-131970] | 10.21% |
| Cc1cc(C(=O)NC2CCN(CC3(c4ccc(Cl)cc4)CCC3)CC2)on1 [TCMDC-124833] | 85.33% |
| CN(CCCNCc1cccc2ccccc12)CCCNCc1cccc2ccccc12 [TCMDC-137905] | 108.9% |
| COc1ccc(C(=O)NC(c2ccc(Cl)cc2Cl)c2cc(Cl)c3cccnc3c2O)cc1 (stereo not drawn) [TCMDC-125549] | 15.16% |
| ON=C1CCc2cc(-c3nc(-c4cccc(OCCNCc5ccc(F)cc5)c4)[nH]c3-c3ccncc3)ccc21 [TCMDC-141188] | 20.84% |
| COc1cc(OC)cc(-c2nc3c(C#N)c(OCCN(C)C)ccc3[nH]2)c1 [TCMDC-133764] | 10.97% |
| Cn1cnc(CCNC(=O)c2ccc(-c3ccc(-c4nc5cc(C(F)(F)F)ccc5[nH]4)s3)cc2)c1 [TCMDC-132500] | -12.71% |
| CCOc1cc(Cc2cnc(N)nc2N)cc(OCC)c1OCCCCC(=O)OC [TCMDC-137176] | -10.63% |
| CN1CCC(NCc2cccc(-c3ccc(S(=O)(=O)NCCc4ccccn4)cc3)c2)CC1 [TCMDC-132214] | 81.33% |
| Oc1cc2c(cc1CN1CCN(Cc3ccccc3F)CC1)CCC2 [TCMDC-125013] | -13.06% |
| N#Cc1cccc(C(O)C2CN(CCC3CCCCC3)CCC2(O)c2ccccc2)c1 (stereo not drawn) [TCMDC-131999] | -28.27% |
| O=C(/C=C/c1ccc(Cl)c(Cl)c1)NCCCCCCN1CCCN(C(=O)Nc2ccc(C(F)(F)F)cc2)CC1 [TCMDC-135937] | -27.04% |
| Cc1cccc2[nH]c(-c3ccc(-c4ccc(CNCc5ccccc5)cc4)s3)nc12 [TCMDC-132709] | -2.299% |
| CC(Nc1nc(Nc2ccc(F)cc2)nc(SCC(N)=O)n1)c1ccccc1 (stereo not drawn) [TCMDC-125832] | -31.65% |
| CCN(CC)CCNC(=O)c1ccc(NC(=O)c2cc3c(C)nn(-c4ccc(Cl)cc4)c3s2)cc1 [TCMDC-124020] | 26.74% |
| COc1ccc(NC(=O)Nc2ccc(-c3cccc(-c4nc5c(C)cccc5[nH]4)c3)cc2)cc1 [TCMDC-133245] | -21.29% |
